# Data from PubChem BioAssay (EPA / NIEHS).
# A structure can be active in one record and inactive in another. Calls of active or inactive are those of the source. How the source made its calls: active means hit-call score of the fitted dose curve at least 0.9, where 1 is the maximum; inactive means score below 0.9.
# Read-out: Matrix Metallopeptidase 1 (MMP1), MMP1 (gene 4312)
# Experiment: BSK_MyoF_MMP1: BioMAP Diversity Plus: MyoF Assay for Matrix Metallopeptidase 1 (MMP1) Biomarker Activity (AID 2284268)
# Details: primary human lung fibroblasts
# Description: BSK_MyoF is a cell-based, multiplexed-readout assay that uses lung fibroblasts, […], with measurements taken at 24 hours after chemical dosing in a microplate: 96-well plate.BSK_MyoF_MMP1 is an assay component measured in the BSK_MyoF assay. It measures […] antibody related to regulation of gene expression using ELISA technology.Data from the assay component BSK_MyoF_MMP1 was analyzed at the endpoint, BSK_MyoF_MMP1, in the positive analysis fitting direction relative to DMSO as the negative control and baseline of activity. Using a type of binding reporter, gain or loss-of-signal activity can be used to understand protein changes. To generalize the intended target to other relatable targets, this assay endpoint is annotated to the 'protease' intended target family, where the subfamily is 'matrix metalloproteinase'.
# The levels of cell surface (or secreted, indicated by the prefix "s") biomarker endpoints were measured by ELISA. Overt cytotoxicity to cells in confluent adherent cultures (all systems other than the BT system) was assessed by measuring total protein levels using sulforhodamine B (SRB) staining in parallel cultures at the time of biomarker measurements, indicated as SRB endpoints. For proliferation assays for adherent cell types, individual cell types are cultured at sub-confluence and relative cell numbers quantified by SRB staining at time points optimized for each system (48 h: 3C and CASM3C systems; 72 h: BT and HDF3CGF systems; 96 h: SAg system). SRB was performed by staining cells with 0.1% SRB after fixation with 10% TCA and reading wells at 560 nm.Viability and proliferation of PBMC (T cells) was quantified by Alamar Blue reduction for the SAg and BT systems. For PBMC viability (referred to as PBMC Cytotoxicity within the assay endpoint names), cells were plated (75,000/well in a 96-well plate) and then chemical samples added for 1 h before addition of activators, SEB and TSST-1 (20 ng/mL final concentration each). Cells were incubated for 90 h. Then, Alamar Blue (20 uL/well) (Invitrogen, Cat DAL1100) was added for 6 h, and the plates were read with a fluorescence microplate reader at 546/580 nm (excitation/emission). For PBMC proliferation, cells were plated and activated as above but incubated for only 16 h prior to addition of Alamar Blue. Plates were read after 6 h.
Structure (SMILES),AC50,outcome
CC1(C)[C@H](C(=O)O[C@H](C#N)c2cccc(Oc3ccccc3)c2)[C@@H]1/C=C(\Cl)C(F)(F)F,3.39 µM (active),inactive
OC(Cc1ccccc1Cl)(Cn1cncn1)C1(Cl)CC1 (stereo not given),–,inactive
C#CCOC(=O)/C=C(C)/C=C/CC(C)CCCC(C)C (stereo not given),–,inactive
Cc1ccccc1OP(=O)(Oc1ccccc1)Oc1ccccc1,29.6 µM (active),–
Oc1c(Br)cc(Br)cc1Br,12.4 µM (active),–
c1ccc(-c2cccc(-c3ccccc3)c2)cc1,8.44 µM (active),–
Oc1cccc(-c2ccccc2)c1,31.2 µM (active),–
O=C(CCl)NCO,–,inactive
O=[N+]([O-])c1ccc(Nc2ccccc2)cc1,–,inactive
Cc1ccccc1OP(=O)(Oc1ccccc1C)Oc1ccccc1C,–,inactive
CC(C)=CC1C(C(=O)OCc2cccc(Oc3ccccc3)c2)C1(C)C (stereo not given),–,inactive
N#CCCC(Br)(C#N)CBr (stereo not given),–,inactive
O=[N+]([O-])c1cccc2ccccc12,–,inactive
Cc1cc(Cl)ccc1N,–,inactive
Nc1ccc(N)cc1,–,inactive
CCOC(=O)C(SP(=S)(OC)OC)c1ccccc1 (stereo not given),–,inactive
CCOP(=S)(OCC)SCS(=O)(=O)C(C)(C)C,–,inactive
Cc1c([N+](=O)[O-])c(C)c([N+](=O)[O-])c(C(C)(C)C)c1[N+](=O)[O-],20 µM (active),–
O=S(=O)(C(Cl)(Cl)Cl)C(Cl)(Cl)Cl,7.05 µM (active),–
NC(=O)CCl,–,inactive

Structure (SMILES),AC50,outcome
O=c1oc2ccccc2c(O)c1C(CC(O)c1ccc(-c2ccc(Br)cc2)cc1)c1ccccc1 (stereo not given),–,inactive
[Cl][Sn]([c]1ccccc1)([c]1ccccc1)[c]1ccccc1,0.423 µM (active),–
CC(C)N(C(=O)CCl)c1ccccc1,–,inactive
COCC(=O)N(c1c(C)cccc1C)[C@H](C)C(=O)OC,–,inactive
CCOC(=O)CCN(SN(C)C(=O)Oc1cccc2c1OC(C)(C)C2)C(C)C,–,inactive
O=C1C=CC(=O)c2ccccc21,10.1 µM (active),–
CCCCN(CCCC)C(=S)[S-].CCCCN(CCCC)C(=S)[S-].[Ni+2],–,inactive
C=CC(Cl)CCl (stereo not given),–,inactive
C[C@]12CC[C@@H](O)C[C@@H]1CC[C@@H]1[C@@H]2CC[C@]2(C)C(=O)CC[C@@H]12,–,inactive
CC(C=O)Cc1ccc2c(c1)OCO2 (stereo not given),–,inactive
Cc1cc(C(C)(C)c2ccc(O)c(C)c2)ccc1O,15.7 µM (active),–
O=S(=O)(c1ccc(Cl)cc1)c1cc(Cl)c(Cl)cc1Cl,20 µM (active),–
CCOP(=S)(OCC)OP(=S)(OCC)OCC,–,inactive
Cc1cc(Cl)ccc1OC(C)C(=O)O (stereo not given),–,inactive
CCC(C)(C#N)N=NC(C)(C#N)CC (stereo not given),–,inactive
Nc1c(Oc2ccccc2)cc(O)c2c1C(=O)c1ccccc1C2=O,–,inactive
CCCCCCCCCCCCN(C)C,–,inactive
CCOP(=O)(OCC)OC(=CCl)c1ccc(Cl)cc1Cl,31.7 µM (active),–
c1ccc2sc(SNC3CCCCC3)nc2c1,–,inactive
